Compounds with a hit are over-represented: about 5.9% of the library has one in this group of screens.
GLP1R cytotox: cytotoxicity counter-screen for GLP-1 receptor inverse agonists; AID 624418; Potency, µM (titrated, usually from 38.3 µM), hits mostly inhibitors; HEK293 cAMP-luciferase reporter cells, luminescence, 24 h; actives 0.13% (n = 410,000);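 note: loss of luciferase light is scored as toxicity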
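MLSMR compounds, 24 hr on cells at 37 deg C/5% CO2; luminescence after luciferase reagent (12 min RT). Inhibition counted as the undesired cytotoxic outcome.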
GLP-1R inv ag: acts as inverse agonist at human GLP-1 receptor | P43220 | HEK293 GLP-1R CRE-luciferase, luminescence, 24 h; GLP-1R form is constitutively active | Potency, µM (highest dose often 38.3 µM), actives largely listed as inhibitors | actives 1.6% (n = 410,000) | AID 624417; note: nearly all actives have a fitted effect of over 55% in size
Target sequence (P43220 whole entry, looked up): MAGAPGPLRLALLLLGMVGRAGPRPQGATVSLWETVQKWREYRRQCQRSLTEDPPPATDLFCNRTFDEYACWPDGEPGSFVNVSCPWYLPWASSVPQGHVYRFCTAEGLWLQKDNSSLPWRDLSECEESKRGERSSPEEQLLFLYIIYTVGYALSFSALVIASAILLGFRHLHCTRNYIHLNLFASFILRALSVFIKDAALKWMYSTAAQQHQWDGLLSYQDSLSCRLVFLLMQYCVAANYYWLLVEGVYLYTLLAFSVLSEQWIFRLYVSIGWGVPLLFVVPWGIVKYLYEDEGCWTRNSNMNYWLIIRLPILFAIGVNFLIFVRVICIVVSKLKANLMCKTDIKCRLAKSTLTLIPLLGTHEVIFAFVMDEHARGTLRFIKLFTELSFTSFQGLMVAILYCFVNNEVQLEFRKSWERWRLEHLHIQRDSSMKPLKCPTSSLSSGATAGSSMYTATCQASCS
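Inverse agonists were sought by their lowering of basal cAMP reporter luciferase output in HEK293 cells stably carrying constitutively active human GLP-1R, after 24 h compound treatment.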
RORg inh: ROR gamma (mouse) transcription inhibition; P51450; Drosophila S2 Gal4-RORgamma UAS-luciferase reporter, 20 h; Potency, µM (doses to about 53.6 µM), actives largely listed as inhibitors; actives 5.4% (n = 310,000); note: nearly all actives have a fitted effect of over 60% in size
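Stably transfected Drosophila Schneider cells are the test system, with ROR gamma fused to Gal4 and luciferase under UAS control; luminescence is read after 20 hr of 700 uM copper sulfate induction at ambient temperature.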
VP16 counter: inhibits Gal4-VP16 luciferase reporter, ROR gamma counter-screen; Drosophila S2 Gal4-VP16 UAS-luciferase, luminescence, 20 h; Potency, µM (highest dose often 53.6 µM), hits mostly inhibitors; actives 3.5% (n = 310,000); AID 2546;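 note: Gal4-VP16 expression switched on by copper sulfate through the metallothionein promoter; nearly all actives have a fitted effect of over 50% in size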
GLP1R ag: agonists of human GLP-1 receptor; Potency, µM (highest dose often 45.6 µM), actives largely listed as activators; actives 0.007% (n = 380,000); HEK293 GLP-1R CRE-luciferase, luminescence, 4-6 h; cells express a hypersensitive GLP-1R form; AID 624172; P43220
A number is an active result; n = inactive; u = inconclusive; x = no result shown; [ ] = another dose, or the depositor's remark. Calls come from the whole dose curve; as a rule, active = well fitted curve in the direction sought with a large enough effect; inconclusive = small, poorly fitted or top-dose-only effect, or another doubt; inactive = no such curve, though single readings can be large; an effect the other way counts as inactive or inconclusive.

SMILES	GLP1R cytotox	GLP-1R inv ag	RORg inh	VP16 counter	GLP1R ag
C/C(=N\Nc1nc(C(C)(C)C)cs1)c1ccccc1	n	8.91µM	x	x	n
COC(=O)c1ccc(NC(=O)C2CC3CCC2C3)cc1 (stereo not drawn)	n	n	x	x	n
CCN(Cc1cc(=O)oc2cc(C)ccc12)c1ccccc1	n	10µM	n	n	n
Cc1ccc(N2C(=O)N(CC(=O)Nc3c(C)cc(C)cc3Cl)C(=O)C2C)cc1 (stereo not drawn)	n	10µM	x	x	n
O=C1OCCC1Sc1nnc(-c2ccccc2)o1 (stereo not drawn)	n	n	n	n	n
CN(C)C(=O)CCSC(SCCC(=O)O)c1cccc(/C=C/c2ccc3ccc(Cl)cc3n2)c1 (stereo not drawn)	x	x	u	n	n
CCn1c(Cc2c(C)[nH]c3ccccc23)n[nH]c1=S	n	n	n	n	n
Cc1ccc2nc(C)c3c(c2c1)OC(C(C)(Cl)Br)C3 (stereo not drawn)	n	u	n	n	n
O=C(Nc1ccc(F)cc1)NC1CCN(Cc2c(F)cccc2Cl)CC1	n	u	n	n	n
C=CCNC(=S)Nc1c(C(=O)OC)[nH]c2cc(OC)ccc12	n	n	2.82µM	u	n
COc1ccc(/C=C2\SC(=S)N(CCCC(=O)N3CCOCC3)C2=O)cc1	n	u	x	x	n
CCOc1ccc2c(ccc(/C=C/c3cc(C)c4cccnc4c3O)[n+]2C)c1	11µM	u	x	x	n
C/C(=N\NC(=O)COc1ccc(C(C)(C)C)cc1)c1ccccc1	n	u	n	n	u
O=C(Nc1nc2ccccc2[nH]1)c1ccccc1F	n	u	0.708µM	1.78µM	n
O=C1c2cccc3c([N+](=O)[O-])ccc(c23)C(=O)N1c1nccs1	n	n	5.6µM	5µM	n
CC1=CN2C(=N)/C(=C/c3ccco3)C(=O)N=C2S1	n	n	u	16µM	n
O=C(NNC(=O)c1cccnc1SCc1cccc([N+](=O)[O-])c1)c1ccc(F)cc1	n	n	u	u	n
O=C(O)COc1ccc(/C=C/C(=O)c2ccc3ccccc3c2)cc1	n	n	1.6µM	u	n
CCOc1ccc(NS(=O)(=O)c2ccc3c(c2)n(C)c(=O)n3C)cc1	n	n	n	n	n
NC(=S)N/N=C/c1ccccc1	n	n	16µM	20µM	n
CCOC(=O)C(C(=O)OCC)C(Nc1cccc(Br)c1)c1ccccc1 (stereo not drawn)	u	n	11µM	u	n
COc1ccc(C(O)c2nc3ccccc3s2)cc1 (stereo not drawn)	x	x	n	n	x
Cc1ccccc1CCNC(=O)c1ccc2c(c1)c(C)c(C)n2Cc1ccccc1	n	10µM	x	x	x
Cc1nn(CC(=O)NNC(=S)NCC2CCCO2)c(C)c1Br (stereo not drawn)	n	n	n	n	n
O=C1C(=O)N(C2CCN(C(=O)c3ccc(F)cc3)CC2)CCN1Cc1ccc(F)cc1	n	n	x	x	x
SMILES	GLP1R cytotox	GLP-1R inv ag	RORg inh	VP16 counter	GLP1R ag
COc1ccc(N2CSC3=C(C#N)C(c4cc(OC)c(OC)cc4OC)CC(=O)N3C2)c(OC)c1 (stereo not drawn)	n	n	13µM	n	n
CCC(=O)c1ccc(OCC(=O)OCC(=O)c2cc(C)n(C)c2C)cc1	n	n	0.89µM	1.3µM	n
CN(CCOc1ccc(Cl)cc1)C(=O)c1cc(-c2ccco2)nc2ccccc12	u	10µM	x	x	n
Nc1[nH]c(N=NC(=O)c2ccccc2)c2ccccc12	n	n	8.9µM	u	n
CC(C)C(=O)NC(c1ccccc1)c1cc([N+](=O)[O-])c2cccnc2c1O (stereo not drawn)	u	u	6.3µM	u	n
O=C(Nc1ccc(N2CCCC2)c(Cl)c1)c1ccccc1[N+](=O)[O-]	n	n	n	n	n
c1ccc2oc(SCc3cn4ccccc4n3)nc2c1	n	n	8.9µM	16µM	n
COc1ccc(-c2n[nH]c(=S)n2/N=C/C=C\c2ccccc2OC)cc1	n	n	3.5µM	u	n
CCOc1ccc(N2C(=O)CC(Sc3ncccn3)C2=O)cc1 (stereo not drawn)	n	n	u	u	n
O=C1C2C3C=CC(C3=C3CCCCC3)C2C(=O)N1c1ccccc1 (stereo not drawn)	n	n	12.6µM	n	n
OCCN(CCCn1c(C(F)(F)F)nc2ccccc21)c1nc(CN2CCCCC2)cs1	n	n	n	n	n
Cc1ccc(/C=N/NC(=O)Cc2cccs2)o1	n	n	u	35µM	n
O=C(NCc1noc2ccccc12)Nc1ccc(F)cc1F	n	n	x	x	x
COc1ccc(C2NC(=S)NC3=C2CCCC3=C2SCCS2)cc1 (stereo not drawn)	n	n	10µM	u	n
N#Cc1ccc(C(=O)Nc2nc3ccccc3[nH]2)cc1	n	n	3.55µM	7.08µM	n
Cc1cc(NC(=O)C2CCCCC2)n(-c2nc3ccccc3[nH]2)n1	u	u	1.6µM	1.4µM	n
CCOC(=O)c1cccc(NC(=O)C2Cc3ccccc3N2C(=O)c2ccccc2)c1 (stereo not drawn)	n	n	x	x	x
CCc1cccc(CC)c1NC(=S)NCCc1c(C)[nH]c2ccc(C)cc12	n	7.94µM	3.16µM	5.01µM	n
CCCCN(CC)C(=O)Nc1ccc2c(c1)N(C)C(=O)c1ccccc1S2	n	n	x	x	x
N#C/C(=C(/O)c1ccc([N+](=O)[O-])o1)c1nc2ccccc2[nH]1	n	n	n	n	n
CC(=O)c1ccc(N2CCN(C(=O)Nc3ccc(F)cc3F)CC2)cc1	n	n	n	n	n
COc1cccc(OCc2cc(/C=N/Nc3ccc(C(=O)O)cc3)ccc2OC)c1	n	n	0.28µM	7.9µM	n
Cc1cc(C)c2c(CC(=O)Nc3ccccc3C(F)(F)F)coc2c1	n	n	x	x	x
Cc1ccc(Sc2ccc(N3CCCC(C(=O)Nc4ccc(Br)cc4)C3)nn2)cc1 (stereo not drawn)	n	n	x	x	n
Cc1ccc2nc(Nc3nc(C)cc(-c4ccccc4)n3)[nH]c(=O)c2c1	n	n	n	n	n
SMILES	GLP1R cytotox	GLP-1R inv ag	RORg inh	VP16 counter	GLP1R ag
CCOc1ccc(N2C(=O)CC(Sc3nc4ccc(OCC)cc4s3)C2=O)cc1 (stereo not drawn)	n	n	x	x	n
O=C(N/N=C\c1ccncc1)c1ccccc1O	n	n	11µM	u	n
O=C(NC(=S)NCC1CCCO1)c1ccco1 (stereo not drawn)	n	n	n	n	n
N#C/C(=C(/O)COc1ccc(Br)cc1)c1nnc2n1CCCCC2	n	n	n	u	n
CC1CCCC(n2c(=S)[nH]c3ccccc3c2=O)C1C (stereo not drawn)	n	u	0.28µM	0.63µM	n
N#Cc1cn(Cc2ccccc2)c2ccccc12	n	11µM	n	n	n
CCC(CC)C(=O)N1CCN(c2ccccc2)CC1	n	n	n	n	n
O=C(NC1CC1)C1CCN(C2CCN(C(=O)Cc3ccc4c(c3)OCO4)CC2)CC1	n	n	10µM	n	n
Nc1ccc(Cn2ccc3c4c(N)nc(N)nc4ccc32)cc1	7.9µM	u	x	x	n
S=C(c1cn(Cc2ccccc2)c2ccccc12)N1CCOCC1	n	u	11µM	n	n
COC(=O)C1=C[C@@H](C(=O)OC)[C@@H]2C3=C(C(=O)[C@@]2(C)NC(=O)c2ccccc2)[C@H](C)[C@@H]2C(=O)N(Cc4ccccc4)C(=O)[C@@H]2[C@@H]3C1	x	x	n	n	x
